activity, Potency and activity change, negative = inhibition data for 30 molecules are collected here from PubChem BioAssay (NCATS).

Common to all, as to assay: Confirmatory Screen for Target Class Profiling of Small Molecule Inhibitors of Methyltransferases (AID 1745852); as to activity change, negative = inhibition: % is scaled to controls: 0 for no effect and ±100 for the full control effect
Assay [1] deals with Catechol O-methyltransferase (Homo sapiens) (UniProt P21964). The settings on record: MTase-Glo luminescence, SAH detection, recombinant enzyme; measured here: COMT max response; stronger effect = lower value.
Sequence of Catechol O-methyltransferase (Homo sapiens) (P21964 whole entry, looked up): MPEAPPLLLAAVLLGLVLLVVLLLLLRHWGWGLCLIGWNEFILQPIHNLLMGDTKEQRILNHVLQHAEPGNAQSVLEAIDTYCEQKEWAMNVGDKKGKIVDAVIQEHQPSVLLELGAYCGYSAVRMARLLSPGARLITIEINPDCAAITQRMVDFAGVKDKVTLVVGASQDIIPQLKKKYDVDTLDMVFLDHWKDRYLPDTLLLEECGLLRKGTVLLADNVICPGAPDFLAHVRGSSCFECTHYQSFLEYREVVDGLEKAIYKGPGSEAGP
Assay [2] deals with Guanidinoacetate N-methyltransferase (Homo sapiens) (UniProt Q14353). The settings on record: MTase-Glo luminescence, SAH detection, recombinant enzyme; activity change, negative = inhibition: at 57.3 µM (top of the series) unless noted; series mostly up to 57.3 µM.
The target of assay [3] is Nicotinamide N-methyltransferase (Homo sapiens) (UniProt P40261). The settings on record: MTase-Glo luminescence, SAH detection, recombinant enzyme; measured here: NNMT max response; stronger effect = lower value.
Sequence of Nicotinamide N-methyltransferase (Homo sapiens) (P40261 whole entry, looked up): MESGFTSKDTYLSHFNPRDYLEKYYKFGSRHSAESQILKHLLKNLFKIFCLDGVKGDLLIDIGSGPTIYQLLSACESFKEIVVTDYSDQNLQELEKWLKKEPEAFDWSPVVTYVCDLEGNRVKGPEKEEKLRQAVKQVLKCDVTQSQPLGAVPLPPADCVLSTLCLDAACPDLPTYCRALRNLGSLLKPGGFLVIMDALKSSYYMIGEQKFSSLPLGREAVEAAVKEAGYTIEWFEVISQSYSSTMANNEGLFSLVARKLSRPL
In assay [4] the target is Phenylethanolamine N-methyltransferase (Homo sapiens) (UniProt P11086). The settings on record: MTase-Glo luminescence, SAH detection, recombinant enzyme; measured here: PNMT max response; stronger effect = lower value.
Sequence of Phenylethanolamine N-methyltransferase (Homo sapiens) (P11086 whole entry, looked up): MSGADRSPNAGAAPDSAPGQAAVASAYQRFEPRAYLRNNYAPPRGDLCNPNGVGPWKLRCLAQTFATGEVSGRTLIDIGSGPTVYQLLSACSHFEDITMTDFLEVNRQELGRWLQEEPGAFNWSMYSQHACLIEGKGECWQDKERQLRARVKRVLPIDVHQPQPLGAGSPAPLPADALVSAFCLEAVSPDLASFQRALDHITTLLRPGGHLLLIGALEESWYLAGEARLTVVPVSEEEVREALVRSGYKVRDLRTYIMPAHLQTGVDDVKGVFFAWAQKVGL

Activity calls are given as the source filed them. Calls follow the shape of the full dose curve.
Potency is read from the fitted curve at half-maximal effect.

Consider `CCOc1cc(OCC)c2c(-c3ccccc3)cc(=O)oc2c1`, for which the activity is -64.6% in assay [1], -49.7% in assay [3] and -65.2% in assay [4]. For the same molecule, in assay [2], the Potency is 15.2 µM (active).
Regarding `Cn1c(C(=O)NCCN2CCCCC2)cc2c1CCN(Cc1cccc(F)c1)C2`, the activity in assay [1] was found to be 7.65%; in assay [3], 7.53%; in assay [4], 7.04%. In addition, the activity change, negative = inhibition in assay [2] came out at 15.7%.
Turning to `COc1ccc(OC)c2c1cc1n2CC(C)(C(=O)NC2CCCCCC2)N(Cc2ccccn2)C1=O` (stereo not given), the activity is 3.33% in assay [1], -20.5% in assay [3] and -2.24% in assay [4]. Besides, the Potency entry in assay [2] is “inactive”.
On to `Cn1c(COc2cccc(CN3CCCC3)c2Cl)nnc1C1CC(N)C1` (stereo not given), for which the activity in assay [1] was 0.772%; in assay [3], -2.09%; in assay [4] it was -1.62%. In assay [2], the activity change, negative = inhibition was -2.28%.
Regarding `Cc1ccc(NS(=O)(=O)c2ccc3[nH]c(=O)[nH]c3c2)cc1F`, the activity is -8.47% in assay [1], -16.3% in assay [3] and -45.9% in assay [4]. Moreover, in assay [2], the activity change, negative = inhibition is -6.18%.
Consider `Cc1ccc(Cn2c(=O)c3ccccc3n3c(CCC(=O)NCCN4CCCC4)nnc23)cc1`, for which the activity in assay [1] is -6.32%; in assay [3], -16.1%; in assay [4], -2.34%. The activity change, negative = inhibition in assay [2] was -1.98%.
The like results for `O=C(NCc1cccc(F)c1)c1nc2c(o1)CCN(CC1CCCC1)CC2` were, in that order, 5.53%, 5.46%, -10.1% and 18.3% [at 85.7 µM].
The like results for `CCCC1c2cccn2CCN1C(=O)Nc1ccccc1C(F)(F)F` (stereo not given) were, in that order, -12.1%, -18.7%, -13.3% and -8.26%.
The like results for `Cc1ccc(Cn2c(=O)c3ccccc3n3c(CCC(=O)NCCCN4CCC(C)CC4)nnc23)cc1` were, in that order, 0%, -6.98%, 0% and 0%.
`COc1ccc(CCN2C(=O)c3cc4occc4n3CC2(C)C(=O)NC2CCCCCC2)cc1OC` (stereo not given): the activity in assay [1] was -3.67%; in assay [3], -64.2%; in assay [4], -5.31%. Besides, in assay [2], the activity change, negative = inhibition was -1.83%.
The like results for `CCN(CC)CCNC(=O)CCc1nnc2n(Cc3ccccc3Cl)c(=O)c3ccccc3n12` were, in that order, -5.86%, -14.7%, 2.62% and -1.02%.
For the molecule `NC(=O)C1(N2CCCCC2)CCN(c2nc3c(S(=O)(=O)c4ccccc4)nnn3c3ccccc23)CC1`, the activity is -1.9% in assay [1], -8.86% in assay [3] and -8.88% in assay [4]. The activity change, negative = inhibition in assay [2] stood at 0%.
On to `COc1ccc(-c2cc(-c3cnn(C)c3)cn3cncc23)cn1`, for which the activity is -23.7% in assay [1], -36.8% in assay [3] and -7.46% in assay [4]. For the same molecule, the activity change, negative = inhibition in assay [2] was -6.32% [at 85.7 µM].
The like results for `O=C(Cn1c(=O)oc2cc(S(=O)(=O)N3CCCC3)ccc21)Nc1ccc(F)c(Cl)c1` were, in that order, -3.81%, -2.29%, -63.9% and 1.53%.
The like results for `O=C(N[C@H](C1CCNCC1)C1CC(O)C1)c1ccc2nccnc2c1` (stereo not given in full) were, in that order, -0.82%, 10.8%, 3.61% and 1.16%.
The like results for `COc1ccc(CNc2cc3c(cn2)CN(Cc2ccccc2)CCN3)cc1OC` were, in that order, 2.46%, -32.8%, 1.92% and 0.935% [at 85.7 µM].
Regarding `CCOC(=O)C1CCCN(S(=O)(=O)c2ccc3[nH]c(=O)[nH]c3c2)C1` (stereo not given), the activity in assay [1] is 2.57%; in assay [3], -6.43%; in assay [4] it was -50.4%. The activity change, negative = inhibition in assay [2] turned out to be 0%.
The like results for `CC1CCN(CCCNC(=O)CCc2nnc3n(Cc4ccc(Cl)cc4)c(=O)c4ccccc4n23)CC1` were, in that order, -7.96%, -19%, -5.13% and -1.55%.
For the molecule `COC1CCN(c2cc(-c3ccsc3)nc3c(C)noc23)CC1`, the activity is -4.15% in assay [1], -17% in assay [3] and -10.4% in assay [4]. Moreover, the activity change, negative = inhibition in assay [2] is -0.422% [at 85.7 µM].
The like results for `CCCC1c2cccn2CCN1C(=O)Nc1ccc(Br)cc1` (stereo not given) were, in that order, -7.6%, -18.3%, -12.2% and -4.2%.
The like results for `CCCCN1C(=O)c2cc(C(=O)Nc3cc(C)cc(C)c3)nn2CC1(C)C(=O)NC1CCCC1` (stereo not given) were, in that order, -1.58%, 1.44%, -4.22% and 0%.
The like results for `CCN(CC)CCCNC(=O)CCc1nnc2n(Cc3ccc(Cl)cc3)c(=O)c3ccccc3n12` were, in that order, 4.07%, -5.57%, 0% and 0%.
For the molecule `CN(C)c1nc2c(c(N3C[C@@H](CN4CCCC4)[C@@H](CO)C3)n1)CCCC2`, the activity in assay [1] was found to be 4.35%; in assay [3] it was 3.39%; in assay [4], 3.79%. For the same molecule, the activity change, negative = inhibition in assay [2] was found to be 2.26%.
As to `COc1ccc(CC(=O)Nc2ccc3ncnc(N4CCCC4)c3c2)c(Cl)c1`, the activity is -2.51% in assay [1], -30.7% in assay [3] and -8.25% in assay [4]. For the same molecule, the activity change, negative = inhibition in assay [2] is -0.581%.
The like results for `Cc1noc(C)c1[S+](=O)([O-])N1CCn2c(nn(-c3ccc(C(F)(F)F)cc3)c2=O)C1` were, in that order, -1.02%, -3.73%, -10.3% and -1.81%.
The like results for `O=C(Nc1ccc(F)c(Cl)c1)N1CCn2cccc2C1Cc1ccccc1` (stereo not given) were, in that order, -2.26%, -5.36%, -6.59% and 1.87%.
The like results for `O=C1c2ccccc2C(=O)c2c1cccc2S(=O)(=O)Nc1ccc(Cl)cc1` were, in that order, 0.0726%, -1.28%, -37% and -0.67%.
With `CCCCN1C(=O)c2cc(C(=O)NCc3ccc(OC)cc3OC)nn2CC1(C)C(=O)NC1CCCC1` (stereo not given), the activity was 0.43% in assay [1], -36.8% in assay [3] and -3.65% in assay [4]. In assay [2], the activity change, negative = inhibition was 0%.
For the molecule `Cc1nc2cccnc2n1CC1CCCN(S(=O)(=O)c2ccc3c(c2)OCCO3)C1` (stereo not given), the activity was 2.68% in assay [1], -4.66% in assay [3] and -0.0682% in assay [4]. For the same molecule, the activity change, negative = inhibition in assay [2] is -0.116%.
The like results for `CCCc1sc(NC(=O)C[C@H]2NC(=O)c3ccccc3NC2=O)nc1C(=O)OC` were, in that order, 4.16%, -4.71%, 3.73% and 2.83%.
